# According to PubChem BioAssay (NCI):
# This is part of a sample that, as a whole, favours compounds with a hit. Of some 79,000 tested, about 15% had one in any assay. Calls of active or inactive are those of the source. Rule as the data show it: active = growth inhibition above about 70%; inactive = the rest.
# Assay: NCI Yeast Anticancer Drug Screen. Data for the rad50 strain (AID 155);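 also: 0% = growth of vehicle-only cultures of the same strain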
# Settings: S. cerevisiae rad50 strain growth inhibition; at 50.0 µM; active compounds read high
# Procedure, shortened: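 Relative growth inhibition (compound vs vehicle) was measured in yeast with a defined repair-gene alteration.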
row,Compound,growth inhibition
1,N=C(N)SCCC(=O)O,-29.4% (inactive)
2,CCOC(=O)/C=C(\C)c1ccc(OC)cc1,7.2% (inactive)
3,O=c1/c(=C/c2cccc([N+](=O)[O-])c2)sc2nc3ccccc3n12,-9.95% (inactive)
4,Nc1cc(C(=O)O)cc2ccccc12,14.8% (inactive)
5,CNC(=O)CN(CC(N)=O)C(=O)NC,-29.5% (inactive)
6,Cc1cccc(C(=O)N(C)C)c1,-0.7% (inactive)
7,CC(=O)Oc1c(C)cc2c(c1C)C(C)(C)CN2C(=O)C(C)(C)C,16.9% (inactive)
8,c1ccc(-c2cc3c(nn2)[nH]c2ccccc23)cc1,14.4% (inactive)
9,CCOC(=O)c1cc2ccccc2nc1N,0% (inactive)
10,O=C1c2ccccc2C(O)(C#Cc2ccccc2)c2c1c(-c1ccccc1)c1ccccc1c2-c1ccccc1 (stereo not given),14.7% (inactive)
11,CC(=O)Nc1cc(Cl)cc2[nH]c(C)nc12,17.1% (inactive)
12,O=[N+]([O-])c1ccccc1N=Nc1c(O)[nH]c2c(Cl)cc(Cl)cc12,-25.9% (inactive)
13,N#CCc1c(Cl)ccc(Cl)c1Cl,37% (inactive)
14,COc1ccccc1NCS(=O)(=O)O,-7.2% (inactive)
15,CCCCCCCCCCCC(=O)N/N=C(\C)c1cccc2ccccc12,86.8% (active)
16,C/C=C/c1nc2c(c(=O)n(C)c(=O)n2C)n1C,-8.05% (inactive)
17,Cn1cc(S(C)=O)c(=O)c2ccccc21 (stereo not given),2.65% (inactive)
18,S=C(S)N1CCN(c2ccc(Cl)c(Cl)c2)CC1,4% (inactive)
19,COCC(=O)Nc1ccccc1,-13.5% (inactive)
20,C=C1C(=O)O[C@H]2[C@H]1CC(=O)/C(C)=C/CC[C@@]1(C)O[C@@H]21,32.7% (inactive)

row,Compound,growth inhibition
1,CCCCNC(=O)OCC,-34.5% (inactive)
2,Cc1cc(N)cc(C)n1,22.9% (inactive)
3,CCCCCC(CCCC)OC(=O)Nc1ccccc1 (stereo not given),-4.35% (inactive)
4,C=CCOC(=O)C(C)OC(=O)/C(Cl)=C/C(=O)O (stereo not given),-2.45% (inactive)
5,Nc1ccc(P(=O)(O)c2ccc(N)cc2Br)c(Br)c1,35.1% (inactive)
6,COc1ccc(-c2nnc(Cl)o2)cc1,-1.95% (inactive)
7,O=C(CN1C(=O)c2ccccc2C1=O)OCC(=O)c1ccccc1,18.9% (inactive)
8,CCC(=O)C(CC)c1ccccc1OC (stereo not given),8.75% (inactive)
9,Cc1ccc2nc(C(O)C(O)C(O)CO)[nH]c2c1 (stereo not given),-11.3% (inactive)
10,CC(=O)Oc1ccc2c(c1)CCC1C2CCC2(C)CC(OC(C)=O)CC12 (stereo not given),12.4% (inactive)
11,Cc1ccc(C(=O)N(Cc2ccccc2)Cc2ccccc2)cc1N=NN(C)C,-44.8% (inactive)
12,CC1CCCC(=O)CCC1,2.9% (inactive)
13,CCCCCCC(C(=O)O)C(=O)O,-20.8% (inactive)
14,CN1CCC/C1=N\c1ncn[nH]1,3.3% (inactive)
15,Cc1cccc2c1CCC21OC(=O)c2c1cc(F)c1ccccc21 (stereo not given),-13.3% (inactive)
16,Cc1c2ccccc2nc(CSCC(O)CO)[n+]1[O-] (stereo not given),-8.4% (inactive)
17,O=C1CC2CCCCC2=C1O (stereo not given),18.4% (inactive)
18,CC1C2(C)OCC(C#N)(C(=N)O2)C1(C#N)C#N (stereo not given),21.2% (inactive)
19,N#CCCN(CCC#N)c1ccc(/C=C2\N=C(c3cc([N+](=O)[O-])ccc3Cl)OC2=O)cc1,-8.15% (inactive)
20,C1CCN(c2nn[nH]n2)CC1,4.05% (inactive)

# Assay: NCI Yeast Anticancer Drug Screen. Data for the mec2-1 strain (AID 157)
# Settings: S. cerevisiae mec2-1 strain, at 50.0 µM, active compounds read high
# Procedure, shortened: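 Mutant yeast (mec2-1) grown with compound; growth inhibition relative to vehicle control reported.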
row,Compound,growth inhibition
1,N=C(N)SCCC(=O)O,-21.1% (inactive)
2,CCOC(=O)/C=C(\C)c1ccc(OC)cc1,-22.4% (inactive)
3,O=c1/c(=C/c2cccc([N+](=O)[O-])c2)sc2nc3ccccc3n12,-12.7% (inactive)
4,Nc1cc(C(=O)O)cc2ccccc12,-5.35% (inactive)
5,CNC(=O)CN(CC(N)=O)C(=O)NC,-20.3% (inactive)
6,Cc1cccc(C(=O)N(C)C)c1,1.75% (inactive)
7,CC(=O)Oc1c(C)cc2c(c1C)C(C)(C)CN2C(=O)C(C)(C)C,-20.2% (inactive)
8,c1ccc(-c2cc3c(nn2)[nH]c2ccccc23)cc1,-1.95% (inactive)
9,CCOC(=O)c1cc2ccccc2nc1N,3.45% (inactive)
10,O=C1c2ccccc2C(O)(C#Cc2ccccc2)c2c1c(-c1ccccc1)c1ccccc1c2-c1ccccc1 (stereo not given),6.15% (inactive)
11,CC(=O)Nc1cc(Cl)cc2[nH]c(C)nc12,-3% (inactive)
12,O=[N+]([O-])c1ccccc1N=Nc1c(O)[nH]c2c(Cl)cc(Cl)cc12,-35.6% (inactive)
13,N#CCc1c(Cl)ccc(Cl)c1Cl,45.6% (inactive)
14,COc1ccccc1NCS(=O)(=O)O,-2.5% (inactive)
15,CCCCCCCCCCCC(=O)N/N=C(\C)c1cccc2ccccc12,84.2% (active)
16,C/C=C/c1nc2c(c(=O)n(C)c(=O)n2C)n1C,-8.2% (inactive)
17,Cn1cc(S(C)=O)c(=O)c2ccccc21 (stereo not given),-1.6% (inactive)
18,S=C(S)N1CCN(c2ccc(Cl)c(Cl)c2)CC1,-1.65% (inactive)
19,COCC(=O)Nc1ccccc1,6.05% (inactive)
20,C=C1C(=O)O[C@H]2[C@H]1CC(=O)/C(C)=C/CC[C@@]1(C)O[C@@H]21,21.4% (inactive)

row,Compound,growth inhibition
1,CCCCNC(=O)OCC,-25.6% (inactive)
2,Cc1cc(N)cc(C)n1,28.6% (inactive)
3,CCCCCC(CCCC)OC(=O)Nc1ccccc1 (stereo not given),7.85% (inactive)
4,C=CCOC(=O)C(C)OC(=O)/C(Cl)=C/C(=O)O (stereo not given),7.25% (inactive)
5,Nc1ccc(P(=O)(O)c2ccc(N)cc2Br)c(Br)c1,-6.1% (inactive)
6,COc1ccc(-c2nnc(Cl)o2)cc1,14.8% (inactive)
7,O=C(CN1C(=O)c2ccccc2C1=O)OCC(=O)c1ccccc1,12.4% (inactive)
8,CCC(=O)C(CC)c1ccccc1OC (stereo not given),-8.35% (inactive)
9,Cc1ccc2nc(C(O)C(O)C(O)CO)[nH]c2c1 (stereo not given),-14.9% (inactive)
10,CC(=O)Oc1ccc2c(c1)CCC1C2CCC2(C)CC(OC(C)=O)CC12 (stereo not given),-10.3% (inactive)
11,Cc1ccc(C(=O)N(Cc2ccccc2)Cc2ccccc2)cc1N=NN(C)C,-39.5% (inactive)
12,CC1CCCC(=O)CCC1,-4.6% (inactive)
13,CCCCCCC(C(=O)O)C(=O)O,-15.4% (inactive)
14,CN1CCC/C1=N\c1ncn[nH]1,-21.1% (inactive)
15,Cc1cccc2c1CCC21OC(=O)c2c1cc(F)c1ccccc21 (stereo not given),-15.4% (inactive)
16,Cc1c2ccccc2nc(CSCC(O)CO)[n+]1[O-] (stereo not given),10.7% (inactive)
17,O=C1CC2CCCCC2=C1O (stereo not given),-11.2% (inactive)
18,CC1C2(C)OCC(C#N)(C(=N)O2)C1(C#N)C#N (stereo not given),12.2% (inactive)
19,N#CCCN(CCC#N)c1ccc(/C=C2\N=C(c3cc([N+](=O)[O-])ccc3Cl)OC2=O)cc1,13.9% (inactive)
20,C1CCN(c2nn[nH]n2)CC1,-2% (inactive)
